BAZ2B inh – blocks human BAZ2B | Q9UIF8 | AlphaScreen BAZ2B-H3K14Ac peptide displacement | Potency, µM (doses to about 114 µM), actives largely listed as inhibitors | actives 4.4% (n = 360,000) | AID 504333; also: nearly all actives have a fitted effect of over 60% in size
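Protein-peptide AlphaScreen: BAZ2B 50 nM, b-H3K14Ac 50 nM, 1x PBS pH 7.4 + 0.01% Tween-20. Preincubation 30 min RT; cpd 30 min RT (top 110 uM); beads 20 min RT, light-protected.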
PI5P4K alpha inh – inhibitors of human PI5P4K alpha; P48426; PI5P4Kalpha enzyme, ADP-Glo luminescence, 60 min; hits give low values; max response, %; actives 1.2% (n = 330,000); active = max response of -50% or lower; inconclusive = between -30% and -50%; inactive = -30% or higher; also: value at the top dose of about 77 µM
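Human PI5P4Kalpha with substrate in 0.038 M HEPES pH 7.4, 0.28 mM EGTA, 0.1% CHAPS, 5% DMSO; reaction started with 5 microM ATP (final), 60 min at room temperature. ADP formed read by ADP-Glo luminescence.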
GCN5L2 inh – inhibitors of human GCN5L2 histone acetyltransferase; Potency, µM (top dose mostly 58.9 µM), hits mostly inhibitors; GCN5L2 HAT assay, ThioGlo1 CoA-SH fluorescence; AID 504327; actives 0.21% (n = 390,000); Q92830
Target sequence (Q92830 whole entry, looked up): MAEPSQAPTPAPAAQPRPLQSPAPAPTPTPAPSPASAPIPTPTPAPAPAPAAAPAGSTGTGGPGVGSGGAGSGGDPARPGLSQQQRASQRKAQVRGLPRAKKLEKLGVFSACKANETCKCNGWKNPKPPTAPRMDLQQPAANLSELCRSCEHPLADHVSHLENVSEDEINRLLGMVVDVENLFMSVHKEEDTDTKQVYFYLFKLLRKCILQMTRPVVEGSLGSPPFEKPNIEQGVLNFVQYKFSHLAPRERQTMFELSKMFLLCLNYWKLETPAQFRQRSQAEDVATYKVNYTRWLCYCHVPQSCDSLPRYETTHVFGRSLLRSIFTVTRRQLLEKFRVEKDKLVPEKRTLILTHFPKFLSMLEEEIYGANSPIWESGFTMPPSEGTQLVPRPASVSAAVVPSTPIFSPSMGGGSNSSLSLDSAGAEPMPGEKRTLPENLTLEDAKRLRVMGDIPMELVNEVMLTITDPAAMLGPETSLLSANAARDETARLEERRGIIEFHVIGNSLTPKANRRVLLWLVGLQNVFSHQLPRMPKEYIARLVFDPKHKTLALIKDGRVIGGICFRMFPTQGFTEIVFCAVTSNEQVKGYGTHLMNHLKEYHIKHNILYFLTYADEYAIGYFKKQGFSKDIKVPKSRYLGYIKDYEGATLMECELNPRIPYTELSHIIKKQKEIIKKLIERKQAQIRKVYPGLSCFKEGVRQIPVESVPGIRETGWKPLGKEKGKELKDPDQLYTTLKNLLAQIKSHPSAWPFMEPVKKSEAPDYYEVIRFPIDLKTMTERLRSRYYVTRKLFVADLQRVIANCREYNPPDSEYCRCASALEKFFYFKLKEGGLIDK
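GCN5L2 (20nM final) in 50mM HEPES, 0.1mM EDTA pH 7.5, 0.01% Tween-20 was preincubated 15 min at room temperature with compound, then given ThioGlo1 (50uM), H3(1-25) peptide (75uM) and acetyl-CoA (70uM); CoA-thiol fluorescence (Ex340/Em540) was read at 0 and 20 min.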
PLK1 PBD block – PLK1 (human) polo-box domain binding inhibition | Potency, µM, actives largely listed as inhibitors | AID 720504 | Plk1 PBD binding of FITC phosphopeptide, fluorescence polarization | actives 2.8% (n = 360,000); also: series mostly up to about 57 µM; nearly all actives have a fitted effect of over 65% in size
JMJD2A Tudor – JMJD2A Tudor domain (human) inhibition | O75164 | AlphaScreen JMJD2A-Tudor / H3K4me3 peptide binding | Potency, µM (doses to about 114 µM), hits mostly inhibitors | actives 4.4% (n = 390,000); also: nearly all actives have a fitted effect of over 50% in size
HP1b chromo inh – blocks HP1-beta chromodomain binding to methylated histone tails; P83916; AlphaScreen HP1-beta / biotin-H3K9me3 peptide binding; Potency, µM (top dose mostly 114 µM), actives largely listed as inhibitors; actives 0.56% (n = 390,000); AID 540317; also: nearly all actives have a fitted effect of over 70% in size
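AlphaScreen: HP1-beta (50 nM) preformed 30 min with biotin-H3(1-18)K9me3 peptide (50 nM) in PBS pH 7.4, 0.01% Tween-20. Compound added for 30 min at RT, then streptavidin donor/nickel chelate acceptor beads (10 ug/mL) for 30 min.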
A number is an active result; i = inactive; ? = inconclusive; nt = no result given; ! = not confirmed by another sample; [ ] = dose if it differs, or a comment. Sampled rows, rich in hits. Any-hit rate of the full collection: about 7%. Unless noted, calls follow the shape of the dose curve; as a rule, active = well fitted curve in the direction sought with a large enough effect; inconclusive = small, poorly fitted or top-dose-only effect, or another doubt; inactive = no such curve, though single readings can be large; an effect the other way counts as inactive or inconclusive.

SMILES	BAZ2B inh	PI5P4K alpha inh	GCN5L2 inh	PLK1 PBD block	JMJD2A Tudor	HP1b chromo inh
CNCC(O)c1ccc(OC(=O)C(C)(C)C)c(OC(=O)C(C)(C)C)c1 (stereo unspecified)	i	i	i	i	i	i
C=C[C@H](Cc1ccccc1)N(Cc1ccccc1)S(=O)(=O)N(Cc1ccccc1)[C@H](C=C)Cc1ccccc1	nt	i	i	i	i	i
C/C(=N\NC(=S)Nc1ccccc1)c1c(O)n(C)c(=O)n(C)c1=O	i	-53	i	21µM	18µM	i
CCCCC/C=C\C/C=C\C/C=C\C/C=C\CCCC(=O)O	i	nt	22µM!	nt	nt	nt
OCC(Br)(Br)Br	nt	nt	i	nt	nt	nt
CCC(C)N1C(=O)NC(=O)C2(Cc3c(ccc4ccccc34)N(C)C2)C1=O (stereo unspecified)	?	i	i	13µM	i	i
C[C@@H]1CC[C@H]2[C@@H](C)C(=O)O[C@@H]3OC4(C)CC[C@@H]1[C@]32OO4	nt	nt	i	nt	nt	nt
CCCCCSc1cc(OC)c(CCNC)cc1OC	?	i	i	i	?	i
COc1ccccc1CN1CCN(C(=O)COc2ccccc2)CC1	?	i	i	i	3.16µM	?
Oc1c(Br)cc(Br)cc1CN1CCN(Cc2ccccc2)CC1	79.4µM	i	i	i	20µM	i
CCOc1ccc(-n2c(O)c(N=Nc3c(C)n(C)n(-c4ccccc4)c3=O)c(=O)[nH]c2=O)cc1	14µM	i	i	i	25µM	i
Cc1cc(O)c2c(c1)C(=O)C13C(=C2O)C(=O)[C@H]2[C@@H](O)[C@@H]1[C@H]1[C@H](O)[C@@H]3C(=O)C3=C(O)c4c(O)cc(C)cc4C(=O)C312 (stereo partly specified)	i	-53	i	i	?	i
CCCOC(=O)c1cc2c(cn1)[nH]c1ccccc12	nt	nt	i	nt	nt	nt
O=C(NCNC(=O)N[C@H]1C(=O)NC(=O)N1CO)N[C@H]1C(=O)NC(=O)N1CO	nt	nt	i	nt	nt	nt
Clc1cccc(CNCCc2ccc3c(c2)OCO3)c1	79.4µM	i	i	i	28.2µM	?
C[C@H]1CC[C@@]2(C)[C@@H](CC[C@@H]3[C@@H]2CC[C@]2(C)[C@@H](O)CC[C@@H]32)C1	i	i	i	26.7µM	i[11.4 µM]	i
Cc1ccc(NC(=O)COC(=O)/C=C/c2ccco2)cc1S(=O)(=O)N(C)C	?	i	i	i	?	i
CC(C)CC(=O)NC(Oc1ccc(Cl)cc1)C(Cl)(Cl)Cl (stereo unspecified)	i	i	0.71µM	i	i	i
CN(C)c1ccc(NC(=O)CN2C(=O)CN=C(c3ccccc3)c3cc(Cl)ccc32)cc1	35µM	i	i	i	28µM	?
CC1=NNC(=O)C1Cc1ccc(F)cc1 (stereo unspecified)	i	i	i	i	i	i
Cc1o[nH]c(=O)c1CC(N)C(=O)O (stereo unspecified)	nt	nt	i	nt	nt	nt
CCCCCCCSc1cc(OC)c(CCNC)cc1OC	20µM	i	i	i	45µM	?
CC1(C)CC(CCNCc2ccc3c(c2)OCO3)(Cc2ccccc2)CCO1 (stereo unspecified)	i	i	i	i	i	i
CCOc1cccc(CNCCc2c(C)[nH]c3ccc(OC(F)(F)F)cc23)c1O	35µM	i	?	i	40µM	?
O=C(O)C(Cc1cnc[nH]1)NS(=O)(=O)c1ccc(Br)cc1 (stereo unspecified)	i	i	i	i	10µM	i
SMILES	BAZ2B inh	PI5P4K alpha inh	GCN5L2 inh	PLK1 PBD block	JMJD2A Tudor	HP1b chromo inh
Cc1c(C(=O)N2CCC3(CC2)OCCO3)oc2ccc(S(=O)(=O)N3CCOCC3)cc12	i	i	i	i	i	i
CC(C)C[C@H]1CNC(=S)N1CC1CCN(CC2CCC(C(C)(C)C)CC2)CC1 (stereo partly specified)	nt	i	nt	i	i	i
CC[N+](C)(CC)CCOC(=O)C(O)(c1ccccc1)c1ccccc1	nt	nt	i	nt	nt	nt
COC(=O)Cn1cc(/C=C2\C(=O)NC(=O)N(c3ccc(OC)cc3)C2=O)c2ccccc21	i	i	i	?	i	i
CN1C(=O)C(=Cc2cccnc2)C(=O)N(C)C1=O	i	i	i	16.8µM	i	i
CCN1/C(=C\C=C\C2=[N+](CC)c3ccccc3C2(C)C)C(C)(C)c2ccccc21	11µM	?	i	i	?	?
COc1ccc2c(c1)c(C(=O)CN1CCN(C)CC1)c(C)n2Cc1ccccc1	i	i	i	i	i	i
COc1ccc(CN2CCN(C(=O)Cc3ccccc3)CC2)c(OC)c1	56µM	i	i	i	2µM	?
COC(=O)C1=C(c2ccccc2OCc2ccccc2)C[C@@H]2CC[C@H]1N2C(=O)NCc1ccc(N(C)C)cc1	28µM	i	i	i	20µM	i
CC(=NCCc1c[nH]c2ccccc12)c1c(O)n(Cc2ccccc2)c(=O)[nH]c1=O	i	i	i	i	i	i
CCCCCCN1CCN(c2ccccc2Cl)CC1	70.8µM	i	i	i	56.2µM	i
c1csc(CN2CC[C@@]3(CCCNC3)C2)n1	nt	nt	i	nt	nt	nt
Cc1ccc(N2C(=O)NC(=O)/C(=C\c3ccc(N4CCOCC4)cc3)C2=O)cc1	i	?	i	5.97µM	i	i
CCOc1ccc(N2C(=O)NC(=O)/C(=C\c3ccc(N4CCOCC4)cc3C)C2=O)cc1	?	i	i	6.7µM	i	i
C/C(=N\NC(=O)c1ccncc1)c1c(O)n(-c2ccccc2)c(=O)[nH]c1=O	i	i	i	i	i	i
Cc1cc(OCc2nn[nH]n2)c2c3c(c(=O)oc2c1)CCC3	i	nt	i	i	i	i
COc1ccc(CNC(=O)/C=C\c2ccc3[nH]cc(CCN(C)C)c3c2)cc1	nt	nt	i	nt	nt	nt
Oc1ccc(C2=CCNCC2)cc1O	nt	nt	nt	nt	10µM	?
C/C(=N\Nc1cccc2ccccc12)c1c(O)n(Cc2ccccc2)c(=O)[nH]c1=O	?	-55	i	i	79µM	?
O[C@@H](Cc1ccncc1)C(Cl)(Cl)Cl	nt	nt	i[0.501 µM]	nt	nt	nt

High-throughput results (PubChem)
